Set-up in all cases: scale not given: direction of the effect not stated beside the values
The target of experiment [1] is Protein translocase subunit SecA (Escherichia coli (strain K12)) (UniProt P10408). Description: Assay to Identify E. coli SecA ATPase Inhibitors. Format: functional. As to conditions: 30 µM.
The target of experiment [2] is T1, Ubiquitin-activating enzyme e1, putative (Leishmania donovani (strain BPK282A1)) (UniProt E9BSI1).
T1 sequence (whole entry): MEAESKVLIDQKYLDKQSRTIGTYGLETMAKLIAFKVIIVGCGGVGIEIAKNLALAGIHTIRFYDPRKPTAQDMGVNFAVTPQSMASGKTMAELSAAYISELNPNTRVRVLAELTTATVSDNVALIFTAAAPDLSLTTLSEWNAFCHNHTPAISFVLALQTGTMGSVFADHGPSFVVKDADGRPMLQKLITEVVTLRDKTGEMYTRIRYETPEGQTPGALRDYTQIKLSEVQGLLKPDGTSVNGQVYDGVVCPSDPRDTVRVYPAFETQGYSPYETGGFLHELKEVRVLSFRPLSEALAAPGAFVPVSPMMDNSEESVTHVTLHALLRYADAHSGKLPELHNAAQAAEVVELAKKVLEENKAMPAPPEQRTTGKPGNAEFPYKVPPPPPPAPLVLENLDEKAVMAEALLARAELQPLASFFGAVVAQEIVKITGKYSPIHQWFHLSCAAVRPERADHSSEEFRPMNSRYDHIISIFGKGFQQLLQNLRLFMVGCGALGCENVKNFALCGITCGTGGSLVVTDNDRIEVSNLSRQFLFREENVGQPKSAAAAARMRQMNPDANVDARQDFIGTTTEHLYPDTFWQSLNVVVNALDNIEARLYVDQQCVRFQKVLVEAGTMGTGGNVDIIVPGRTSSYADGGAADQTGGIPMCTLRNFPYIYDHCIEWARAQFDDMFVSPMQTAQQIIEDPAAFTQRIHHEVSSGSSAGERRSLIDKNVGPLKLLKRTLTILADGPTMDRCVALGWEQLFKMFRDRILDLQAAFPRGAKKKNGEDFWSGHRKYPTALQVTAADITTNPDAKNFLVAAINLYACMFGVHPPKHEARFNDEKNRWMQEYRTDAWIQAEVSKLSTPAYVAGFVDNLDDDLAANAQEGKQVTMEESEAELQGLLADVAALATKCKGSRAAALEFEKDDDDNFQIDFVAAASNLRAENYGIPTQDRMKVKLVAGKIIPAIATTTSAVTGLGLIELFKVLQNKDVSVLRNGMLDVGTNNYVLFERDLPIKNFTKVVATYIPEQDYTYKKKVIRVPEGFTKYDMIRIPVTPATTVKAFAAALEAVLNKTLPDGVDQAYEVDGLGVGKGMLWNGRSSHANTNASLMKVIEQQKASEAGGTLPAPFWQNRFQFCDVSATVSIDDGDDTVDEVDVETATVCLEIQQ
The experiment is described as follows: Leishmania donovani Ubiquitin Activating Enzyme (LdE1). The experiment is classed as functional. The note with it: 30 µM.

The target of experiment [3] is AMP-activated protein kinase, AMPK (Homo sapiens) (UniProt P54646+O43741+P54619+Q9UGJ0+Q9Y478+Q13131+Q9UGI9). Description: AMP-dependent Kinase enzyme assay. An in vitro enzyme assay that detects ADP turnover that is directly proportional to AMPK activity. This uses naive AMPK that is activated during the assay with MK-8722. Format: functional. The note with it: 30 µM.

The target in experiment [4] is Sialic acid-binding Ig-like lectin 9 (Homo sapiens) (UniProt Q9Y336). The experiment is described as follows: Hs-Siglec9 ALPHAscreen SOP 20170721. The note with it: 10 µM. On the technique in general: In Alpha technology, singlet oxygen from a donor bead excites a nearby acceptor bead.
Sialic acid-binding Ig-like lectin 9 (Homo sapiens), sequence (Q9Y336 whole entry): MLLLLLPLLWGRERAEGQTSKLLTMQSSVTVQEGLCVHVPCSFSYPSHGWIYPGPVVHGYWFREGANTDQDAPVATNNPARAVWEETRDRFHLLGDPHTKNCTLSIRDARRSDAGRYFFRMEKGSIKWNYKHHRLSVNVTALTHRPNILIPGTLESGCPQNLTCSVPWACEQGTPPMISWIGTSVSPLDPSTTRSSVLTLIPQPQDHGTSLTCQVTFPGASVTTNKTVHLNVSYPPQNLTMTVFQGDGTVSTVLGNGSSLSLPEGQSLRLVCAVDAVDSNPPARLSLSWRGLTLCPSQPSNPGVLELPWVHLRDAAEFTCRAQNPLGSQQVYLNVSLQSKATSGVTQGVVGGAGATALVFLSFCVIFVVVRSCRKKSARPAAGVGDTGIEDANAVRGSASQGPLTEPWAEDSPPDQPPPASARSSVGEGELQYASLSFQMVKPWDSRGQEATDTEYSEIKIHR
The test system of the next experiment is Trypanosoma cruzi. The experiment is described as follows: Trypanosoma cruzi phosphomannomutase and mannose-1-phosphate guanylyltransferase assay. The experiment is classed as functional. As to conditions: 10 µM.
Experiment [5] addresses T2, Arginase-2, mitochondrial (Homo sapiens) (UniProt P78540).
T2 sequence (whole entry): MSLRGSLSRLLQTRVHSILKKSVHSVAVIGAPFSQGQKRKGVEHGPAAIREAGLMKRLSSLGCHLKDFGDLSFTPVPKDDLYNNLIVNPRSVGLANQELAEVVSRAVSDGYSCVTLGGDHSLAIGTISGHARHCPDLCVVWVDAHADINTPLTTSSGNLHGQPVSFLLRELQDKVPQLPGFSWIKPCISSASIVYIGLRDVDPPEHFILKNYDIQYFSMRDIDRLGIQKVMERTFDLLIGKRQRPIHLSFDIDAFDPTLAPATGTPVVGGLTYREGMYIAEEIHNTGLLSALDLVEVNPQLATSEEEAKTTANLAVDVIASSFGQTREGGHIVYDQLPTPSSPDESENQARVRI
Description: in vitro enzyme assay to detect the production of urea directly proportional to the activity of Arginase II. Note: in the data most compounds retested in dose-response had high values. Format: functional. The note with it: 33.3 µM.

Experiment [6] has as its target T3, Proteasome subunit beta (Trypanosoma cruzi) (UniProt O96673).
T3 sequence (whole entry): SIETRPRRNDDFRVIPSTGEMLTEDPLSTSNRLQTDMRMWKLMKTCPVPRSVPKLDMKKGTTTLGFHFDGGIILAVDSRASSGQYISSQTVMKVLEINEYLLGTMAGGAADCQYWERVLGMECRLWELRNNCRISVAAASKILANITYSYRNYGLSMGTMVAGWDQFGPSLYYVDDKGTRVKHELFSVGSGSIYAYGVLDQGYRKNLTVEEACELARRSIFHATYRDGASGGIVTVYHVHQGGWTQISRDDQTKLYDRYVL
Description: Trypanosoma cruzi proteasome chymotrypsin-like activity (TcProtChymo) assay. Note: in the data most compounds retested in dose-response had high values. Format: functional. The note with it: 9.37 µM.

For a further experiment, the species on record is Homo sapiens. The experiment is described as follows: To identify inhibition of the IFN signalling (Jak-Stat) pathway via expression of an eGFP reporter gene under the control of an IFN-stimulated response element (ISRE) containing MxA promoter. Format: functional. As to conditions: 30 µM.
In experiment [7] the target is T4, Tyrosyl-tRNA synthetase, putative (Trypanosoma cruzi (strain CL Brener)) (UniProt Q4DSP6).
T4 sequence (whole entry): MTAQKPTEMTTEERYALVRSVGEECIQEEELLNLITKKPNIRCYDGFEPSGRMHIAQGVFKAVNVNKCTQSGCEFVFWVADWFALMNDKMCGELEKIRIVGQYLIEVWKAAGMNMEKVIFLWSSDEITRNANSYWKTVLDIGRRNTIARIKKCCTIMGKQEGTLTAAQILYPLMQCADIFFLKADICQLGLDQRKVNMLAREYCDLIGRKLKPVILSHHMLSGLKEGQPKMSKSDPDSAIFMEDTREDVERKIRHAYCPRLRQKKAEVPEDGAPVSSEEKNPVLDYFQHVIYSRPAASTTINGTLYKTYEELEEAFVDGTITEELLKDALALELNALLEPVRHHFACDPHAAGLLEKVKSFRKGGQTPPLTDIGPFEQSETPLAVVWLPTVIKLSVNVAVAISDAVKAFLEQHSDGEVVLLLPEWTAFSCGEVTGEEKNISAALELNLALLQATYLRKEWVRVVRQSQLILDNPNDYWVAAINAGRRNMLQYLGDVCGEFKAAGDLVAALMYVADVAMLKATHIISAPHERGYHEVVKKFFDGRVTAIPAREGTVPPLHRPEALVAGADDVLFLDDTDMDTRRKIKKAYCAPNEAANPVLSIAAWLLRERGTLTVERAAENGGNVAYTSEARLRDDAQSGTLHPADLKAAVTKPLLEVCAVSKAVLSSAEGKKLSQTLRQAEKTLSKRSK
Description: Trypanosoma cruzi tyrosyl tRNA synthetase (TcYRS) _High Tyrosine SOP. Note: in the data most compounds retested in dose-response had high values. As to conditions: 30 µM. The experiment is classed as functional.

For experiment [8], the target named is T4, Tyrosyl-tRNA synthetase, putative (Trypanosoma cruzi (strain CL Brener)). The experiment is described as follows: Trypanosoma cruzi tyrosyl tRNA synthetase (TcYRS) SOP. The experiment is classed as functional. The note with it: 30 µM.
Experiment [9] concerns the target Chromo domain-containing protein 1 (Saccharomyces cerevisiae (strain ATCC 204508 / S288c) (Baker's yeast)) (UniProt P32657). Description: ScCHD-1 Enzyme Inhibition Assay. Note: in the data most compounds retested in dose-response had high values. The experiment is classed as functional. As to conditions: 30 µM.

For some assays here: Results with a measured potency or affinity are listed apart.

Chromo domain-containing protein 1 (Saccharomyces cerevisiae (strain ATCC 204508 / S288c) (Baker's yeast)), sequence (P32657 whole entry, the tested form may be a part): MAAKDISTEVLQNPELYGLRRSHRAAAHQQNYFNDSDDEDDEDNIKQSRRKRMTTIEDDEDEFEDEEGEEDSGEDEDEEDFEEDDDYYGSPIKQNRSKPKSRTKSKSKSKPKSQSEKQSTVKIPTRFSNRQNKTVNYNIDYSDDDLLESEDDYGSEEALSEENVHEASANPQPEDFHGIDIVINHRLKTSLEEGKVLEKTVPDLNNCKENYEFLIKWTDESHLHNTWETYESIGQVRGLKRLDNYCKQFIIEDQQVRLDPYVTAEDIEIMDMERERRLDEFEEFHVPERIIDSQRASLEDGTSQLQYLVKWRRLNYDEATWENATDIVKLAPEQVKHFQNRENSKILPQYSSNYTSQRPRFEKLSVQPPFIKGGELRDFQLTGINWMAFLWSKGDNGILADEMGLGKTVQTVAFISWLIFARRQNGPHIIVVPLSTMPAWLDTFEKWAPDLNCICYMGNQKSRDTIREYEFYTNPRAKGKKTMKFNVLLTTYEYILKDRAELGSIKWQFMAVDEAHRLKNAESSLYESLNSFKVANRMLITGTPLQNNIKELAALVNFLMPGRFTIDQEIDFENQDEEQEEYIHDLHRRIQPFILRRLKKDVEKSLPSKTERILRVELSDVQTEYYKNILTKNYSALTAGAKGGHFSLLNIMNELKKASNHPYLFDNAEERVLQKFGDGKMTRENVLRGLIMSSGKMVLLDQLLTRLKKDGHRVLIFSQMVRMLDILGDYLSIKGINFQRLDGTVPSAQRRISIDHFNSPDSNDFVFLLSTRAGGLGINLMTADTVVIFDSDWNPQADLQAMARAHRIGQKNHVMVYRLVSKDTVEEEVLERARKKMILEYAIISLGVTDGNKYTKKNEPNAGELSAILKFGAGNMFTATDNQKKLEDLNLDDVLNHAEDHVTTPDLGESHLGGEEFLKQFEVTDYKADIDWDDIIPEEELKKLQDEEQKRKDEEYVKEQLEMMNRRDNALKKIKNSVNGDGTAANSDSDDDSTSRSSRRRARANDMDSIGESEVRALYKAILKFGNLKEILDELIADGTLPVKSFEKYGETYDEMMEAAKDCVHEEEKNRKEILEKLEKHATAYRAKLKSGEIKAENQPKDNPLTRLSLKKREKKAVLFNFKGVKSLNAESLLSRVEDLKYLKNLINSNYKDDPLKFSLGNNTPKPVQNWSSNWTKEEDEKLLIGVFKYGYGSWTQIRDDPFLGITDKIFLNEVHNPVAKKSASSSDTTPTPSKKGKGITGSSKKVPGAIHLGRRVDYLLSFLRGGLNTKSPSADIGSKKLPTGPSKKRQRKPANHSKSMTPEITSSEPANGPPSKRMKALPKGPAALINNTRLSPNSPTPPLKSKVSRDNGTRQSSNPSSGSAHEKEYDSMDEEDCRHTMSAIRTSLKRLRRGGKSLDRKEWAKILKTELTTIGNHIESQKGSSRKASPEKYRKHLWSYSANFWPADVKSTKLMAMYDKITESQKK
Protein translocase subunit SecA (Escherichia coli (strain K12)), sequence (P10408 whole entry): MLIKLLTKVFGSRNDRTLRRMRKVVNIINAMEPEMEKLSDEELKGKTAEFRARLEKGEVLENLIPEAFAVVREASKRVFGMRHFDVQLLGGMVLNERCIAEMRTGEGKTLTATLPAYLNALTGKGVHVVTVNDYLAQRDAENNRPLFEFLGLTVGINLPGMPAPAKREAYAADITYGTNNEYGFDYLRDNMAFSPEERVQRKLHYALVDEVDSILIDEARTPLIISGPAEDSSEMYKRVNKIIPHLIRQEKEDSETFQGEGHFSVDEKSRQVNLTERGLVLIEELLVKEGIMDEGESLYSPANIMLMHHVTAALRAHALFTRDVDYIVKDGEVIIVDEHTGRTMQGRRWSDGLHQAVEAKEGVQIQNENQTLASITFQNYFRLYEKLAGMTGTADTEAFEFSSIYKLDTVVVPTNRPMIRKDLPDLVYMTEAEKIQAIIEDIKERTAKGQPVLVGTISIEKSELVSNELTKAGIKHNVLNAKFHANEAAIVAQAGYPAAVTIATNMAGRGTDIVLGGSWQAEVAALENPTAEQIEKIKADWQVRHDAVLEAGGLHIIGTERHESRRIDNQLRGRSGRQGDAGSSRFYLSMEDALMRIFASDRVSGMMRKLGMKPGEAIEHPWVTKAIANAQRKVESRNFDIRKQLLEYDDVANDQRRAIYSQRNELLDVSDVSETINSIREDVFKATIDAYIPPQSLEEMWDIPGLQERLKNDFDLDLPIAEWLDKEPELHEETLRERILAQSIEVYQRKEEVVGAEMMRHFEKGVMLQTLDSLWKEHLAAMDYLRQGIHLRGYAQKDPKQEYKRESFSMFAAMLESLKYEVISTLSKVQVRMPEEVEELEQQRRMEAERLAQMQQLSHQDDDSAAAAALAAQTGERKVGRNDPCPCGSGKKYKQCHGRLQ

Consider `COCCOc1ccccc1CNCc1c(C)nn(C)c1N(C)C`, for which the Percent Effect in [1] was -4.61%; in experiment [2], 8.11%; in experiment [3], -17.4%; in [4], -0.683%; in the experiment on Trypanosoma cruzi it was -2.92%; in experiment [5], -0.802%. Also, the Percent Effect in [6] was 1.26%; in the experiment filed under Homo sapiens, -12%; in experiment [7] it was 5.42%; in experiment [8], 11.1%; in experiment [9], -4.5%.
Regarding `CN1CCCC[C@@H]2[C@H]1[C@@H](c1ccccc1)CCN2C(=O)c1ccccc1`, the Percent Effect was -2.17% in [1]; -12.2% in [2]; 2.42% in [3]; 3.03% in [4]; 4.54% with Trypanosoma cruzi; 0.696% in [5]. The Percent Effect in [6] is 15.6%; in the experiment listed under Homo sapiens, -13.3%; in experiment [7] it was 7.53%; in [8], 14.3%; in experiment [9], -12.5%.
As for `CCCc1cc(=O)[nH]c2nnc(SCC(=O)NCc3ccc(C)cc3)n12`, the Percent Effect was -0.143% in [1]; 13.7% in experiment [2]; -0.135% in [3]; 6.56% in experiment [4]; 3.33% in the experiment with Trypanosoma cruzi; 13.6% in experiment [5]. Further, the Percent Effect in experiment [6] was 20.2%; in the experiment listed under Homo sapiens, 16.9%; in experiment [7], 6.45%; in experiment [8] it was 17.5%; in [9] it was -7.5%.
Regarding `Cn1cc(CNC2CCCN(Cc3noc(C4CC4)n3)C2)cn1` (stereo not given), the Percent Effect in experiment [1] is -1.45%; in experiment [2], 13.2%; in [3], 1.88%; in experiment [4], -6.33%; with Trypanosoma cruzi, -4.51%; in experiment [5], 5.75%. Further, the Percent Effect in experiment [6] was 18.7%; in the experiment filed under Homo sapiens, 28.1%; in experiment [7] it was 2.45%; in [8], 12.2%; in [9] it was -11.8%.
Turning to `CN(C)S(=O)(=O)N1CC[C@@H]2CN(Cc3cnn(C)c3)C[C@@H]2C1`, the Percent Effect in experiment [1] was -6.2%; in experiment [2], -2.6%; in [3], 26.8%; in experiment [4], -2.67%; in the experiment on Trypanosoma cruzi, -4.63%; in experiment [5] it was 0.645%. In addition, the Percent Effect is 0.696% in experiment [6]; 33.3% in the experiment filed under Homo sapiens; -1.06% in experiment [7]; -1.28% in [8]; -3.27% in [9].
On to `CC1COCCN1Cc1nc(-c2cccs2)no1` (stereo not given), for which the Percent Effect in [1] was -2.46%; in [2], 10.8%; in experiment [3], 138%; in [4], -4.28%; in the experiment with Trypanosoma cruzi, -3.49%; in [5], -2.4%. Besides, the Percent Effect in experiment [6] is 11.5%; in the experiment listed under Homo sapiens, 13.2%; in [7], 4.43%; in [8], 13.6%; in [9], -7.61%.
Regarding `COC(C(=O)N1CCCN(Cc2cscn2)CC1)c1ccccc1` (stereo not given), the Percent Effect in experiment [1] was -0.131%; in experiment [2] it was 21.1%; in experiment [3], -3.46%; in experiment [4], -3.88%; in the experiment on Trypanosoma cruzi, 4.89%; in [5], -5.36%. Further, the Percent Effect is 23.2% in experiment [6]; 6.84% in the experiment listed under Homo sapiens; 5.39% in [7]; 24.4% in experiment [8]; -9.91% in experiment [9].
With `c1cnnc(N2CCCC(NCc3ccc(-n4cccn4)cc3)C2)c1` (stereo not given), the Percent Effect was -0.865% in experiment [1]; -5.2% in [2]; 14.6% in experiment [3]; 4.94% in [4]; -0.686% in the experiment with Trypanosoma cruzi; 1.9% in experiment [5]. The Percent Effect was 1.7% in experiment [6]; 20.3% in the experiment filed under Homo sapiens; 0.952% in experiment [7]; 7.06% in [8]; -7.51% in experiment [9].
Turning to `Cc1nc(C)n(CC2CCCN(c3ncnc4[nH]ccc34)C2)n1` (stereo not given), the Percent Effect was -4.25% in experiment [1]; 11.4% in experiment [2]; 69.9% in experiment [3]; 5.73% in experiment [4]; -4.21% in the experiment with Trypanosoma cruzi; 0.645% in experiment [5]. Also, the Percent Effect in [6] was 15.8%; in the experiment filed under Homo sapiens it was 42.8%; in experiment [7] it was 6.25%; in experiment [8], 5.06%; in [9], -4.67%.
As to `O=C(Nc1ccccn1)N(CCO)Cc1ccsc1`, the Percent Effect in experiment [1] was -2.18%; in [2], 10.5%; in experiment [3] it was 4.91%; in experiment [4] it was 14.4%; in the experiment with Trypanosoma cruzi, 0.564%; in [5], 0%. In addition, the Percent Effect in [6] is 11.2%; in the experiment filed under Homo sapiens, 9.82%; in [7], 8.33%; in experiment [8] it was 17.1%; in experiment [9], -3.38%.
